Assay results published in PubChem BioAssay AID1452 (National Center for Advancing Translational Sciences (NCATS), 2008).
In all, about 150,000 compounds went through this assay and about 190 (0.13%) were called active. Roughly 2% stayed inconclusive and do not appear here. Calls follow the shape of the dose curve; as a rule, active = well fitted inhibition curve with a large enough effect; inconclusive = small, poorly fitted or top-dose-only effect; inactive = flat fitted curve, though single readings scatter. The sample as a whole holds a higher share of actives than the screen did.

Target: Polyunsaturated fatty acid lipoxygenase ALOX12 (Homo sapiens) (UniProt P18054)
Experiment: qHTS Assay for Inhibitors of 12-hLO (12-human lipoxygenase); also: nearly all actives have a fitted effect of over 55% in size
Conditions: purified 12-hLO, xylenol orange hydroperoxide absorbance; series mostly up to 57.1 µM; activity change, negative = inhibition: at the top concentration
From the text: Assay Provider: Holman, T.R., University of California, Santa Cruz Screening Center PI: Austin, C.P. Screening Center: NIH Chemical Genomics Center [NCGC] Human lipoxygenase 12hLO is a member of the closely related lipoxygenase family of enzymes which catalyze the site-specific oxidation of arachidonic acid to various hormone precursor molecules and as such is a candidate for drug development in a variety of disease areas, such as cancer and inflammation. Inhibition of 12hLO activity was screened by utilizing arachidonic acid as a substrate. The extent of hydroperoxide product formation was measured by a secondary chromogenic reaction in which xylenol orange (XO, Sigma-Aldrich, cat. number 39,818-7) reacts with the ferric ions produced from the reaction between the hydroperoxide and ferrous ions. The Fe(III)-XO complex is characterized with red-shifted absorbance at 560 nm. A purified preparation of human 12hLO was supplied by Professor Ted Holman, University of California, Santa Cruz.
Assay Protocol: Buffer: 25 mM Hepes pH 7.0, 0.01% Triton X-100. Reagents/Controls: Buffer in columns 3 and 4 as negative control (no enzyme). Substrate solution: 40 uM arachidonic acid (Sigma-Aldrich, St. Louis, MO) final concentration dispensed throughout the plate. Enzyme: 150 nM 12hLO final concentration in columns 1, 2, 5-48. Column 1 is neutral (100% activity). Column 2 contained pin-transferred titration of NDGA (nordihidroguaiaretic acid, Sigma-Aldrich, N 5023, top concentration 20 mM in DMSO, then 1:3 dilution in duplicate). (Dilution factor: 23 nL into 4 uL.) Chromogenic detection reagent (divalent iron/xylenol orange, Fe-XO): 200 uM xylenol orange plus 300 uM ferrous ammonium sulfate prepared freshly in 50 mM sulfuric acid. Assay Steps: Three uL of enzyme were dispensed to 1536-well Greiner black clear bottom plates. Compounds and controls (23 nL) were transferred via Kalypsys PinTool. The plates were incubated for 15 min at room temperature, and then 1 uL of substrate solution was added to start the reaction. After room temperature incubation for 30 minutes, 4 uL of Fe-XO solution was added to each well and the plates were incubated for 30 min. The absorbance at 405 and 573 nm were measured using ViewLux (Perkin-Elmer) High-throughput CCD imager and absorbance protocol settings. The 573-to-405 absorbance ratio was used to compute reaction progress.
% is scaled to controls: 0 for no effect and ±100 for the full control effect.

Polyunsaturated fatty acid lipoxygenase ALOX12 (Homo sapiens), sequence (P18054 whole entry, looked up): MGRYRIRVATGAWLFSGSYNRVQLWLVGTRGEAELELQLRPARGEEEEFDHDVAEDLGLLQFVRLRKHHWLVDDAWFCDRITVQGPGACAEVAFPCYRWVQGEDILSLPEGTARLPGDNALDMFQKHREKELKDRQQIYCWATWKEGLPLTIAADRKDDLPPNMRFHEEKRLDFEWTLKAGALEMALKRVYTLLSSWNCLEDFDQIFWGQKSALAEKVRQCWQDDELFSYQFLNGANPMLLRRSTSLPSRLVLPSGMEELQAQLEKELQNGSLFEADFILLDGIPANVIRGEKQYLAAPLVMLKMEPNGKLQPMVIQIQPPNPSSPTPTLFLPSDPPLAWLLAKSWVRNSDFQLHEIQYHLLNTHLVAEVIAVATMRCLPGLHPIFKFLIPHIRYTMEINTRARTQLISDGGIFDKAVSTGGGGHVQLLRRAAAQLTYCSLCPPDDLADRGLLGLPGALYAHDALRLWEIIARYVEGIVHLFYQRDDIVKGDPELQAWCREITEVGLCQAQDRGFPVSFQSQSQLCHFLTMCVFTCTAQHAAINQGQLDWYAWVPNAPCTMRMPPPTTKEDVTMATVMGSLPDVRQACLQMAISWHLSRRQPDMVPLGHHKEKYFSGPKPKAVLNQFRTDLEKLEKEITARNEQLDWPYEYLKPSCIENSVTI

Row | SMILES | activity change, negative = inhibition
1 | C[C@H]1Cc2c(-c3ccccc3)nc3c(c2CO1)CN(S(=O)(=O)c1ccc(Cl)c2nonc12)CC3 | -3.11% [at 11.4 µM] (inactive)
2 | COC(=O)CCCC1=CC2=CC(=O)C(C)(OC(=O)c3cccs3)C(=O)C2=CN1c1ccc(CO)cc1 (centres undefined) | -2.32% [at 11.4 µM] (inactive)
3 | O=C1OCCN1C(=O)[C@H]1[C@H](c2ccc(F)cc2)C(c2ccccc2)=NN1c1ccc(Br)cc1 | -8.73% [at 0.00818 µM] (inactive)
4 | CCOc1cc(/C=N/NC(=O)OC)ccc1OCCSc1ccc(Cl)cc1 | -0.0265% (inactive)
5 | CCOc1ccc(N2C(=O)/C(=C/c3ccc(C)o3)N(C)C2=S)cc1 | -4.46% (inactive)
6 | C=CCNC(=S)N/N=C/c1ccc(OCc2ccccc2)cc1 | -3.94% (inactive)
7 | O=C(Cn1nc(CNc2ccc(Cl)cc2)[n+]2c1CCCCC2)c1ccc(Cl)cc1 | -14.1% (inactive)
8 | COc1ccc(-c2nnc(SC(C)C#N)o2)cc1 (centres undefined) | -9.79% (inactive)
9 | COc1ccc(C(=O)Nc2ccc(S(=O)(=O)NC(C)C)cc2)cc1 | 4.57% (inactive)
10 | CC(=O)c1c(C)[nH]c(C(=O)OCC(=O)Nc2cc(S(=O)(=O)N3CCCCC3)ccc2C)c1C | 2.06% (inactive)
11 | CC1=C(C/C=C(\C)CCCC(C)CCCC(C)CCCC(C)C)C(=O)c2ccccc2C1=O (centres undefined) | -5.67% [at 0.00818 µM] (inactive)
12 | Cc1ccc(-c2cc(C(=O)NCc3cn(C)nc3C)c3cc(Br)ccc3n2)cc1 | 2.04% (inactive)
13 | CN(C)CCCNC(=S)NCc1ccc(Cl)cc1 | -4.25% (inactive)
14 | COc1cc(NS(=O)(=O)c2ccc(N=Cc3c(C)[nH]n(-c4ccccc4)c3=O)cc2)nc(OC)n1 | -2.19% (inactive)
15 | COCC(C)n1c(C)cc(C(=O)CSc2cc(C)c3ccccc3n2)c1C (centres undefined) | 1.24% (inactive)
16 | COC(=O)/C(C#N)=C/c1occc1C | -1.5% (inactive)
17 | CCn1c(=O)cc(SCC(=O)NCCC2=CCCCC2)c2ccccc21 | -12.1% (inactive)

Row | SMILES | activity change, negative = inhibition
18 | COc1ccc(C2NC(=S)NC3=C2CCc2ccccc23)cc1OC (centres undefined) | -17.3% (inactive)
19 | C[C@H]1Cc2c(-c3ccccc3)nc3c(c2CO1)CN(C(=O)C1CC1)CC3 | 2.53% [at 11.4 µM] (inactive)
20 | O=C(CSC1CC(=O)N(CCc2ccccc2)C1=O)Nc1ccc(Cl)cc1 (centres undefined) | -7.76% (inactive)
21 | Cc1cccc([C@H]2[C@@H]3C=CC[C@@H](C)[C@@H]3C(=O)N2Cc2ccccc2)c1 | -6.11% [at 0.00818 µM] (inactive)
22 | CC(C)CN(C(=O)CN1CCN(S(=O)(=O)c2ccccc2)CC1)c1c(N)n(CC(C)C)c(=O)[nH]c1=O | 3.56% (inactive)
23 | CCc1nnc(NC(=O)CCN(c2ccc(C)cc2)S(=O)(=O)c2ccccc2)s1 | -0.864% (inactive)
24 | COc1ccc(CCNC(=O)COC(=O)C2CCCCC2)cc1 | -0.0351% (inactive)
25 | C/C(=C\c1ccccc1)C1NC(=O)c2c(sc3c2CCCC3)N1 (centres undefined) | -1.08% (inactive)
26 | C=CCN1c2ccccc2[C@]23C[C@@H](C(=O)OC)N(S(=O)(=O)c4ccc([N+](=O)[O-])cc4)C2=NC(C(=O)OC)=C(C(=O)OC)[C@H]13 | -1.48% [at 11.4 µM] (inactive)
27 | CCN(/N=C/c1ccccc1)c1cc(=O)n(C)c(=O)[nH]1 | 1.89% (inactive)
28 | O=[N+]([O-])c1ccc(NCCCO)c(C(F)(F)F)c1 | -1.65% (inactive)
29 | CCCCOc1ccc(C(=O)N/C(=C/C=C/c2ccccc2)C(=O)N2CCOCC2)cc1 | -1.06% (inactive)
30 | Cc1ccc(C)c(NC(=S)NNC(=O)c2csc(C)c2)c1 | 3.02% (inactive)
31 | CN(C(=O)CSc1nnc(-c2n[nH]c3ccccc23)o1)c1ccccc1 | -2.11% (inactive)
32 | NNc1nnc(NN)c2ccccc12 | -2.71% [at 0.00818 µM] (inactive)
33 | C=CCN(c1ccc(C(=O)Nc2cc(C)cc(C)c2)cc1)S(C)(=O)=O | -4.04% (inactive)
34 | COc1ccc(-c2nc(-c3ccccc3)oc2Nc2ccc3ccccc3c2)cc1 | -1.22% (inactive)
